# PubChem BioAssay (EPA / NIEHS)
# Where “and” joins values, the source holds several entries; their conditions need not be identical. Equal entries are not always repeated. Results filed as inconclusive are left out. Where a structure was tested more than once in an assay, its records may differ in their call. Calls of active or inactive are those of the source. The calls were made as follows: active = hit-call score of the fitted dose curve at least 0.9, where 1 is the maximum; inconclusive = response in the unintended direction; inactive = score below 0.9.
# Biological target: Cellular tumor antigen p53 (Homo sapiens) (UniProt P04637)
# Test: TOX21_p53_BLA_p5_ratio: Tox21 HCT-116 p53 Agonism Beta-lactamase Assay, Ratio, Phase 5 (AID 2283599)
# Excerpt: TOX21_p53_BLA_p5 is a cell-based, single-readout assay that uses HCT116, a human intestinal cell line, […] in a 1536-well plate.TOX21_p53_BLA_p5_ratio is an assay readout measuring reporter gene via receptor activity and designed using inducible reporter (beta lactamase induction) detected with GAL4 b-lactamase reporter gene. The signal is derived from the ratio of cleaved (ch2) to uncleaved (ch1) reporter gene substrate used as the measure of target activity.Data from the assay component TOX21_p53_BLA_p5_ratio was analyzed into 1 assay endpoint. This assay endpoint, TOX21_p53_BLA_p5_ratio, was analyzed in the positive analysis fitting direction relative to DMSO as the negative control and baseline of activity. Using a type of inducible reporter, gain-of-signal activity can be used to understand changes in the reporter gene as they relate to the gene TP53. Furthermore, this assay endpoint can be referred to as a primary readout, because this assay has produced multiple assay endpoints and this ratio serves a reporter gene function to understand target activity. To generalize the intended target to other relatable targets, this assay endpoint is annotated to the DNA binding intended target family, where the subfamily is tumor suppressor.
# Thawing Method: Place 14 mL of pre-warmed thaw medium into a 15 mL of conical tub. Remove the vial of cells to be thawed from liquid nitrogen and thaw rapidly by placing at 37C in a water bath with gentle agitation for 1-2 minutes. Decontaminate the vial by wiping with 70% ethanol before opening in a biological safety cabinet. Transfer the vial contents drop-wise into 14 mL of thaw medium in a sterile 15-mL conical tub. Centrifuge cells at 900 rpm for 4 minutes and resuspend in thaw medium. Transfer contents to the T75 tissue culture flask containing Thaw Medium and place flask in a humidified 37C/5% CO2 incubator. Switch to growth medium at first passage.Propagation Method: Aspirate medium, rinse once in DPBS, add 0.25% Trypsin/EDTA and swirl to coat the cell evenly. Add an equal volume of Growth Medium to inactivate Trypsin after 2-3 minutes incubation at 37C. Centrifuge cells at 900 rpm for 4 minutes and resuspend in growth medium. Cell should be passage or fed at least twice a week.Assay Protocol: Harvest cells from culture in growth medium and resuspend in assay medium. 2.2 Dispense 4000 cells/5 uL/well into 1536-well black/clear bottom plates using a Multidrop dispenser. After the cells were incubated at 37C for 5 hours, 23 nL of compounds dissolved in DMSO were transferred to the assay plate by a PinTool resulting in a 217-fold dilution. Incubate the plates for 16 hours at 37C, 5% CO2. Add 1 uL of 6X LiveBLAzer FRET B/G (CCF4-AM) Substrate Mixture to each well using a BioRAPTR dispenser and incubate the plates at room temperature for 2 hours. Measure fluorescence intensity at 460 and 530 nm emission and 405 nm excitation by an Envision detector. Data is expressed as the ratio of 460nm/530nm emissions. Add 4 uL of Cell-titer Glo to each well using BioRAPTR and incubate the plates at room temperature for 2 hours. Measure fluorescence intensity by a VewLux plate reader.
# Sequence of Cellular tumor antigen p53 (Homo sapiens) (P04637 whole entry, looked up): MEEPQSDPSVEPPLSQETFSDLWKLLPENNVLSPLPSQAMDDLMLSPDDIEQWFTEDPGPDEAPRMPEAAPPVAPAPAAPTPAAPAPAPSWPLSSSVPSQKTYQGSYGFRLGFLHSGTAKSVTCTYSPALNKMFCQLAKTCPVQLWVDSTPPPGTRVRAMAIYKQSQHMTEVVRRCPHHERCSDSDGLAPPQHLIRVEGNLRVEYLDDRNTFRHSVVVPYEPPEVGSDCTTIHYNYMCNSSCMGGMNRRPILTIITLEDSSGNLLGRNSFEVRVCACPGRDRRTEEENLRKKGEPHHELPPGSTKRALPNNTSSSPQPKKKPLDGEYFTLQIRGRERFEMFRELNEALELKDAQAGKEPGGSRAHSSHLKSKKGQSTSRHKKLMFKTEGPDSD
Compound,outcome,AC50
COc1ccc(N=Nc2cc(C)c(N=Nc3ccc(S(=O)(=O)O)cc3)cc2OC)cc1,inactive,
CC(C)(C)CC(C)(C)c1ccc(OCCOCC[N+](C)(C)Cc2ccccc2)cc1,,79.3 µM (active) and 36.8 µM (active)
O=c1[nH]c(=O)c2cn[nH]c2[nH]1,inactive,
Cc1cc(C)nc(NS(=O)(=O)c2ccc(N)cc2)n1,inactive,
OCc1cccc(Oc2ccccc2)c1,inactive,
Nc1ccc(NCCO)c([N+](=O)[O-])c1,inactive,
CCCOCCO,inactive,
O=C1OC(=O)c2c(Cl)c(Cl)c(Cl)c(Cl)c21,inactive,
OCCc1ccccc1,inactive,
CC(=O)OCCCc1ccccc1,inactive,
CN1C(=O)c2ccccc2C1=O,inactive,
CCCC[P+](CCCC)(CCCC)CCCC,inactive,
c1ccc2[nH]cnc2c1,inactive,
CCC(C)S (stereo not given),inactive,
CCCCCCCCCCCC(=O)OC[C@@H](O)[C@H]1OC[C@H](O)[C@H]1O,inactive,
FC(F)(F)COCC(F)(F)F,inactive,
CCCCCCCC(=O)OCCCCCC,inactive,
ON=C1CCCCC1,inactive,
CC(=O)Nc1ccc(C(=O)CCl)cc1,inactive,20.9 µM (active)
C#CC(C)N(C)C(=O)Nc1ccc(Cl)cc1 (stereo not given),inactive,

Compound,outcome,AC50
NCCNc1cccc2ccccc12,inactive,
O=[N+]([O-])c1ccc(O)cc1C(F)(F)F,,30.7 µM (active)
NC(=S)NNC(N)=S,inactive,
CC(C)OCCO,inactive,
O=C1OC[C@H](Cc2cccc(O)c2)[C@H]1Cc1cccc(O)c1,inactive,
CC(C)NCC(O)COc1ccc(CC(N)=O)cc1 (stereo not given),inactive,
C=C(CC(=O)O)C(=O)O,inactive,
CCCCCCCCSCCO,inactive,
OCC#CCO,inactive,
CCOc1ccc(NC(=O)CC(C)O)cc1 (stereo not given),inactive,
Brc1ccc(Br)c(Br)c1,inactive,
C=C(C#N)C(=O)OCC,inactive,
CCc1cc(Cc2cc(CC)cc(C(C)(C)C)c2O)c(O)c(C(C)(C)C)c1,,29.3 µM (active)
CC(C)C[C@H](NC(=O)OCC1c2ccccc2-c2ccccc21)C(=O)O,inactive,
CCCCCCCCc1ccc(S(=O)(=O)O)cc1,inactive,
O=C(CS)OCCOC(=O)CS,,58.3 µM (active)
N[C@@H](Cc1cc(I)c(Oc2cc(I)c(O)c(I)c2)c(I)c1)C(=O)O,,39.3 µM (active)
C[C@@H]1CCN(C(=O)[C@H](CCCN=C(N)N)NS(=O)(=O)c2cccc3c2NC[C@H](C)C3)[C@@H](C(=O)O)C1,inactive,
COC(CC(C)CCCC(C)(C)O)OC (stereo not given),inactive,
